From PubChem
DAX1 inh-1 = DAX1 (NR0B1) inhibitors, primary screen, cell-based, HEK293, Gal4-DAX1, luciferase luminescence | Nuclear receptor subfamily 0 group B member 1 (Homo sapiens), P51843 | HEK293 Gal4-DAX1 luciferase reporter | inhibition, % at 6.75 µM | 340,000 tested, 0.99% active | AID 504766, 2011;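 active = inhibition above the mean over all tested compounds plus 3 SD, cut at about 4.2% in these data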;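 note: 0% = DAX1-transfected cells with DMSO and 100% = empty-vector control cells with DMSO; inhibition shows as a rise in luminescence from relieved DAX1 repression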
Target sequence (P51843 207-470 limits assumed): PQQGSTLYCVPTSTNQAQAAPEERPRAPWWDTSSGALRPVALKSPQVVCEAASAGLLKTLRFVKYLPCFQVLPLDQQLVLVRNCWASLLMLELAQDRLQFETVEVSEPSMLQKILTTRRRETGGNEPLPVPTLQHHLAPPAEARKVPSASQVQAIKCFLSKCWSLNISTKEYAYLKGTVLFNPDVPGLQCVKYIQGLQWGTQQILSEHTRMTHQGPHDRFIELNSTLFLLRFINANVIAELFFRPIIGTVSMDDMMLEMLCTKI
hgDAF-12 ag = H. glycines DAF-12 receptor agonists, primary screen, cell-based, luminescence, HEK293, GAL4 fusion, UAS-luciferase. Nuclear hormone receptor DAF-12 (Heterodera glycines), GAL4 fusion. HEK293 GAL4-hgDAF12 UAS-luciferase reporter, agonist luminescence; normalized to butyrate control. activation, % at 6.8 µM. 370,000 tested, 1.8% active. AID 687014, 2013;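 active = activation above a cutoff set at the mean of all screened compounds plus 3 SD, cut at about 10% in these data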;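 note: 0% = DMSO wells and 100% = sodium butyrate wells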
DAX1 inh-2 = DAX1 (NR0B1) inhibitors on StAR promoter, primary screen, cell-based, luminescence, SF-1 (NR5A1), full-length DAX-1. HEK293T StAR-luciferase reporter, SF-1/DAX-1 repression relief. inhibition, % at 6.8 µM. 370,000 tested, 1.1% active. AID 652010, 2013;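 active = inhibition above the mean over all tested compounds plus 3 SD, cut at about 3.6% in these data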;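 note: 0% = DAX-1 cells with DMSO and 100% = cells lacking DAX-1 with DMSO; higher inhibition means more luminescence from relief of DAX-1 repression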
ssDAF12 agonist = S. stercoralis DAF-12 nuclear receptor activators, primary screen, cell-based, luminescence, HEK293, GRIP1 co-expression, lit1-tk-luc; activation, % at 6.8 µM; HEK293 ssDAF-12/GRIP1 lit1-tk-luc reporter; % of 3 µM dafachronic acid response; AID 652126, 2013; Nuclear hormone receptor DAF-12 (Strongyloides stercoralis); 370,000 tested, 1% active;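 active = activation above the mean over all tested compounds plus 3 SD, cut at about 0.9% in these data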;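 note: 0% = DMSO-only wells and 100% = 3 µM delta7-dafachronic acid wells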
hcDAF12 agonist = H. contortus DAF-12 nuclear receptor activators, primary screen, cell-based, luminescence, HEK293, lit1-tk-luc reporter; HEK293 hcDAF-12 lit1-tk-luc reporter; 0% DMSO, 100% Δ7-dafachronic acid; activation, % at 6.8 µM; 370,000 tested, 1.4% active;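 active = activation above the mean of all tested compounds plus 3 SD, cut at about 5.5% in these data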;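 note: 100% = response to 3 µM Δ7-dafachronic acid high control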
* marks the source's active call; other numbers are inactive results. Rows were chosen to be rich in hits. Some 4.1% of all compounds tested hit in one or more screens of this group.

Results for [O-][n+]1ccc(C(O)c2ccccc2)cc1 (centres undefined) ?
DAX1 inh-1: 5.1*; hgDAF-12 ag: -1; DAX1 inh-2: 0; ssDAF12 agonist: -1; hcDAF12 agonist: 3

How did CCCC[C@H](C(=O)N(C)c1ccccc1)[C@@H](O)c1ccc2ccccc2c1 do in these assays?
hgDAF-12 ag: -3; DAX1 inh-2: -1; ssDAF12 agonist: -1; hcDAF12 agonist: -2

Results for O=C(CO/N=C/c1ccccc1OC(F)F)N1CCc2ccccc21 ?
DAX1 inh-1: 2; hgDAF-12 ag: 3; DAX1 inh-2: 0; ssDAF12 agonist: -1; hcDAF12 agonist: 6.5*

Results for CC(=O)c1ccc(NC(=O)c2ccc3nc(C)sc3c2)cc1 ?
DAX1 inh-1: 2; hgDAF-12 ag: 10; DAX1 inh-2: 0; ssDAF12 agonist: 1; hcDAF12 agonist: 1

What do the screens show for `COc1ccc2c(c1)CNC2CS(=O)(=O)NCc1ccccc1` (centres undefined)?
hgDAF-12 ag: 1; DAX1 inh-2: -1; ssDAF12 agonist: -1; hcDAF12 agonist: 3

Results for COc1cc([C@H]2Oc3c(OC)cc(CCCO[C@@H]4O[C@H](CO)[C@@H](O)[C@H](O)[C@H]4O)cc3[C@@H]2CO)ccc1O ?
DAX1 inh-1: 4.7*; hgDAF-12 ag: -1; DAX1 inh-2: 2; ssDAF12 agonist: -1; hcDAF12 agonist: 1

Results for O=C1NC(=O)/C(=C/c2ccc(O)cc2)S1 ?
DAX1 inh-1: 1; hgDAF-12 ag: 14*; DAX1 inh-2: 1; ssDAF12 agonist: -1; hcDAF12 agonist: 0

Results for Cc1ccc(OC(=O)c2ccc(S(=O)(=O)N(C)C)cc2)c(-n2nc3ccccc3n2)c1 ?
DAX1 inh-1: 4.3*; hgDAF-12 ag: 12*; DAX1 inh-2: 3; ssDAF12 agonist: 0; hcDAF12 agonist: 3

How did Cc1cccc(Nc2nc(-c3ccc4c(c3)OCCO4)cs2)c1 do in these assays?
DAX1 inh-1: 3; hgDAF-12 ag: 13*; DAX1 inh-2: 2; ssDAF12 agonist: 0; hcDAF12 agonist: 5.8*

What do the screens show for `O=C(O)CCC(=O)N1N=C(c2ccccc2)CC1c1ccc2c(c1)OCO2` (centres undefined)?
DAX1 inh-1: 2; hgDAF-12 ag: 9; DAX1 inh-2: 0; ssDAF12 agonist: 1; hcDAF12 agonist: 5.7*

What do the screens show for `CCOP(=O)(OCC)C(NC(=O)c1ccc(OC)cc1)c1ccccc1` (centres undefined)?
DAX1 inh-1: 4.3*; hgDAF-12 ag: -2; DAX1 inh-2: 1; ssDAF12 agonist: -2; hcDAF12 agonist: -1

Results for COc1ccccc1Oc1ccc(N/C=C/C(=O)c2ccco2)cc1 ?
DAX1 inh-1: 1; hgDAF-12 ag: 9; DAX1 inh-2: 2; ssDAF12 agonist: -1; hcDAF12 agonist: 4

How did Cc1ccc(C(=O)N/N=C\c2sccc2C)cn1 do in these assays?
DAX1 inh-1: 0; hgDAF-12 ag: 1; DAX1 inh-2: 1; ssDAF12 agonist: -1; hcDAF12 agonist: 0

Results for O=C(O)c1cccc(-c2noc(-c3cccc(Cl)c3)n2)c1 ?
DAX1 inh-1: -2; hgDAF-12 ag: 13*; DAX1 inh-2: 2; ssDAF12 agonist: 0; hcDAF12 agonist: 4

Results for CC(OC(=O)c1cc(O)c2ccccc2c1O)C(=O)Nc1ccc(C(N)=O)cc1 (centres undefined) ?
DAX1 inh-1: 1; hgDAF-12 ag: 1; DAX1 inh-2: -2; ssDAF12 agonist: 1.4*; hcDAF12 agonist: 4

Results for CCNC(=O)N1CCN(c2ccc(N3CCN(Cc4ccccc4)[C@H](C)C3)c(C)c2)[C@@H](C)C1 ?
hgDAF-12 ag: 0; DAX1 inh-2: -1; ssDAF12 agonist: -1; hcDAF12 agonist: -3

What do the screens show for `FC(F)(F)c1cccc(-c2cc3nc(NCCOc4ccccc4)ccn3n2)c1`?
hgDAF-12 ag: 12*; DAX1 inh-2: -1; ssDAF12 agonist: -1; hcDAF12 agonist: 4

How did Cc1sc(N/N=C/C=C/c2ccccc2)nc1-c1ccccc1 do in these assays?
DAX1 inh-1: 0; hgDAF-12 ag: 4; DAX1 inh-2: 0; ssDAF12 agonist: -1; hcDAF12 agonist: 6.0*

Results for O=C(/C=C/c1ccc([N+](=O)[O-])cc1)c1ccco1 ?
DAX1 inh-1: 1; hgDAF-12 ag: -2; DAX1 inh-2: 0; ssDAF12 agonist: -1; hcDAF12 agonist: -1

What do the screens show for `Cc1ccc(S(=O)(=O)CC(=O)N(CCCN2CCOCC2)c2nc3c(F)cccc3s2)cc1`?
DAX1 inh-1: 2; hgDAF-12 ag: 4; DAX1 inh-2: 4.1*; ssDAF12 agonist: 0; hcDAF12 agonist: 0

Results for N#C/C(=N\Nc1cccc(F)c1)C(=O)C1CC1 ?
DAX1 inh-1: 4; hgDAF-12 ag: 5; DAX1 inh-2: 0; ssDAF12 agonist: -2; hcDAF12 agonist: 2

Results for Cc1ccn(CCC(=O)N2CCc3ccccc32)n1 ?
DAX1 inh-1: 1; hgDAF-12 ag: 0; DAX1 inh-2: 4.1*; ssDAF12 agonist: 0; hcDAF12 agonist: 1

How did COc1cc(/C=N/N=C(\N)c2nonc2N)cc(OC)c1O do in these assays?
DAX1 inh-1: 4.2*; hgDAF-12 ag: 13*; DAX1 inh-2: 2; ssDAF12 agonist: 0; hcDAF12 agonist: 1

Results for COc1ccc(C(=O)C2CCCN(C3Cc4ccccc4C3)C2)c(OC)c1 (centres undefined) ?
DAX1 inh-1: 0; hgDAF-12 ag: 0; DAX1 inh-2: 2; ssDAF12 agonist: 0.9*; hcDAF12 agonist: 1

How did COc1cc(/C=C/c2nc3ccccc3c(=O)[nH]2)ccc1OC(F)F do in these assays?
DAX1 inh-1: 4; hgDAF-12 ag: 6; DAX1 inh-2: 1; ssDAF12 agonist: -1; hcDAF12 agonist: 2

How did Nc1cc(C(F)(F)F)ccc1Nc1ccccc1 do in these assays?
DAX1 inh-1: 0; hgDAF-12 ag: 1; DAX1 inh-2: 0; ssDAF12 agonist: 0.9*; hcDAF12 agonist: 1

What do the screens show for `Cc1nc2ccc(C(=O)Nc3ccccc3Cl)cc2s1`?
DAX1 inh-1: 3; hgDAF-12 ag: 11*; DAX1 inh-2: 2; ssDAF12 agonist: -1; hcDAF12 agonist: 1

Results for COc1cc(C(=O)Nc2ccc(S(=O)(=O)Nc3cc(C)nc(C)n3)cc2)cc(OC)c1OC ?
DAX1 inh-1: 6.4*; hgDAF-12 ag: -2; DAX1 inh-2: 1; ssDAF12 agonist: -1; hcDAF12 agonist: 0

Results for COC(=O)[C@H](CC(C)C)N(CCCc1cn(Cc2ccc(C)cc2)nn1)S(=O)(=O)c1ccccc1Br ?
hgDAF-12 ag: 0; DAX1 inh-2: -3; ssDAF12 agonist: -1; hcDAF12 agonist: -4
